Screens: PubChem, several laboratories
Sampled rows, rich in hits. Any-hit rate of the full collection: about 4.2%.
GDH-TPI inh = inhibits GDH-TPI coupling enzymes, artifact for Mtb FBA screen; AID 588335; GDH-TPI coupled enzyme counterscreen, NADH absorbance; 360,000 tested, 1.2% active; inhibition, % at 4.8 µM; in the data active = inhibition above about 30%;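 also: 0% = DMSO wells and 100% = wells lacking the enzyme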
PrPC TRFRET = cell surface PrPC inhibition, primary TR-FRET screen | P04156 | TR-FRET read-out | inhibition, % at 13.8 µM | 370,000 tested, 0.43% active | AID 720596; in the data active = inhibition above about 24%; also: 0% = median of the test wells and 100% = reference compound wells
FBA Mtb inh = inhibits M. tuberculosis FBA enzyme; P9WQA3; purified M. tuberculosis FBA, fluorescence read-out; inhibition, % at 1 µM; 360,000 tested, 2.3% active; AID 588726; in the data active = inhibition above about 27%;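 also: 0% = vehicle and 100% = reference inhibitor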
Target sequence (P9WQA3 whole entry, looked up): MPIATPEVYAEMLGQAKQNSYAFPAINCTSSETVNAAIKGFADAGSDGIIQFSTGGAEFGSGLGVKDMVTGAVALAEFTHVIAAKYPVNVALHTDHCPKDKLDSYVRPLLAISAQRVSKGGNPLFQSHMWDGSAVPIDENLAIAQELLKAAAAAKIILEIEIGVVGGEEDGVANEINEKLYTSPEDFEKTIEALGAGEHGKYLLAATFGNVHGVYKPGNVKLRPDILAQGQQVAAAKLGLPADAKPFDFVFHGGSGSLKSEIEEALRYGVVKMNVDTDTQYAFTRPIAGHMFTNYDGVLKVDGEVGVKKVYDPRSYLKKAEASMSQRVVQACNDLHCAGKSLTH
BJeLR lethal = kills HRASV12-expressing BJeLR cells; BJeLR (HRASV12) viability, CellTiter-Glo ATP luminescence, 48 h; inhibition, % (no concentration beside the values); 300,000 tested, 0.17% active; AID 1554; in the data active = inhibition above about 50%
RecA splice inh = blocks M. tuberculosis RecA intein splicing; P9WHJ3; cell-free RecA intein splicing, fluorescence; inhibition, % (no concentration beside the values); 290,000 tested, 0.75% active; AID 2221; in the data active = inhibition above about 30%;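 also: 0% = vehicle wells and 100% = reference inhibitor control wells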
* hit, by the source's call; i = inactive; / = no result shown; + = active, no number.

SMILES	GDH-TPI inh	PrPC TRFRET	FBA Mtb inh	BJeLR lethal	RecA splice inh
CN(Cc1ccccc1)C(=O)OCc1cn(Cc2ccc(F)cc2)nn1	/	6.8	/	/	/
COc1cc(C(=O)N/N=C/c2cc([N+](=O)[O-])cs2)cc(OC)c1OC	36.1*	-14.3	-3.6	20.7	-8.4
Fc1cc(F)c(CSc2nnc(-c3cccnc3)n2Cc2ccccc2)cc1F	/	9.4	/	/	/
Cc1c(Cc2ccccc2)c(=O)n2c([nH]c3ccccc32)c1C#N	2.9	1.6	133.4*	1.6	-0.2
CCOC(=O)C1=C(C(=O)OCC)C2N(Cc3ccc(C#N)cc3)c3ccccc3[C@@]23C[C@@H](C(=O)OC)N(S(=O)(=O)c2ccc(OC)cc2)C3=N1 (some centres undefined)	/	3.2	/	/	/
Cc1cccn2c(=O)c3cc(C(=O)NC(C)C)c(=N)n(Cc4ccncc4)c3nc12	1.9	-40.8	+	-0.1	-382.6
COc1ccc(Cn2cc(CN3[C@@H](CC(C)C)COc4ccc(Cl)cc4S3(=O)=O)nn2)cc1	/	3.9	/	/	/
O=C(NCc1ccccc1)[C@@H]1CCCN1C(=O)[C@H]1CCCN1C(=O)c1ccc(Cl)c(Cl)c1	/	11.2	/	/	/
O=C(CN1C(=O)S/C(=C\c2ccccc2F)C1=O)NC1C=CS(=O)(=O)C1 (centres undefined)	31.0*	3.5	-1.7	-5.7	-1.4
COC(=O)N/N=C/c1ccc(-c2ccc(Cl)cc2Cl)o1	33.7*	-5.0	3.9	1.9	0.0
O=C1NC2C(=CC(O)C(O)C2O)c2cc3c(cc21)OCO3 (centres undefined)	9.6	91.2*	4.8	/	/
CC(=O)O[C@@]12CO[C@@H]1C[C@@H](O)[C@@]1(C)C(=O)[C@H](O)C3=C(C)[C@@H](OC(=O)[C@H](O)[C@@H](NC(=O)c4ccccc4)c4ccccc4)C[C@@](O)([C@@H](OC(=O)c4ccccc4)C12)C3(C)C (some centres undefined)	-7.6	7.3	-2.0	33.8	19.0
O=C(O)c1cccc2c1C(=O)c1ccc(-c3ccc(OC(F)(F)F)cc3)cc1S2(=O)=O	31.8*	-22.4	2.2	/	/
Cc1ccc(/C=C/C(=O)OCn2nnc3ccccc3c2=O)o1	34.0*	-7.1	0.8	22.7	-2.7
Cc1cc(C)c2c(N)c(C(=O)Nc3ccccc3Cl)sc2n1	6.1	-2.1	32.8*	-6.6	-1.6
COCCn1c(=S)[nH]c2cc(C(=O)N3CCc4ccccc4C3)ccc2c1=O	-1.9	3.4	0.6	1.7	-0.1
COc1ccc(C2C(C(=O)Nc3cc(OC)c(OC)c(OC)c3)CCC(=O)N2c2ccc(OC)cc2)cc1 (centres undefined)	/	-3.9	/	/	/
Cc1c(C(=O)O)cccc1-n1c(C)cc(/C=N/NC(=O)c2cc3ccccc3o2)c1C	39.4*	1.9	0.3	-2.3	-3.5
CN[C@H]1C[C@H]2c3cc(-c4ccc5c(c4)OCO5)ccc3CCN2C[C@H]1[C@H](C)O	/	-15.5	/	/	/
CCCC[C@H](C(=O)N(C)c1cccc(OC)c1)[C@@H](O)c1ccc(C(C)=O)cc1	/	-1.2	/	/	/
O=C(NNS(=O)(=O)c1ccc(F)cc1)c1ccccc1	10.4	-6.3	146.7*	-8.7	-0.7
O=C(c1ccc2nc(Cc3cccc(Cl)c3)oc2c1)N1CCC(CO)CC1	-0.4	1.3	-2.3	4.3	1.9
COc1ccc(/C=C2\SC(=O)N(CC(=O)NC3C=CS(=O)(=O)C3)C2=O)cc1 (centres undefined)	48.5*	-6.8	-2.8	-4.2	-0.3
Nc1[nH]c(C(=O)c2ccccc2)c(-c2ccccc2C(F)(F)F)c1C(=O)c1c[nH]c2ccccc12	/	2.9	/	/	/
Cc1ccccc1NC(=S)NCc1ccco1	4.4	7.8	-1.7	4.9	-2.4
SMILES	GDH-TPI inh	PrPC TRFRET	FBA Mtb inh	BJeLR lethal	RecA splice inh
CCOc1cc(/C=N/NC(=O)c2ccccc2OCc2ccc(F)cc2)ccc1O	41.1*	-15.5	5.9	/	/
C=C(C)COc1ccc2c(C)c(CCC(=O)NC3CC3)c(=O)oc2c1	17.6	7.3	+	12.6	-2.1
CC1(c2nnnn2Cc2ccccc2)CN(S(C)(=O)=O)CC(=O)N1Cc1cccs1 (centres undefined)	/	8.9	/	/	/
COc1ccc(CC(=O)O/N=C(\N)Cc2cccc3ccccc23)cc1OC	-2.9	-3.2	6.6	-6.5	31.6*
O=C(Cn1nc(-c2ccccc2)c2ccccc21)Oc1ccccc1	/	8.7	/	/	/
CCCn1c(=N)c(C(=O)NCc2ccc3c(c2)OCO3)cc2c(=O)n3cccc(C)c3nc21	1.2	-5.6	4.0	-6.8	-20.1
COc1cc2sc(-c3ccc(S(C)(=O)=O)cc3)c(-c3ccc4c(c3)OCO4)c2cc1OC	16.4	-9.8	32.3*	/	/
CC1(C)CC(N=c2cc(-c3ccccc3)oc3ccc(Cl)cc23)CC(C)(C)N1	14.8	-3.5	0.9	12.4	0.2
CN(C)c1ccc(C=NN2C(=O)CSC2=S)c(Cl)c1	35.9*	7.0	-7.2	/	/
Cc1c(NC(=O)C(C)NCC2CCCO2)c(=O)n(-c2ccccc2)n1C (centres undefined)	6.8	0.4	+	2.1	0.3
CCN1CCN(C(=O)c2cc(-c3ccco3)nc3ccccc23)CC1	11.6	-4.1	130.4*	/	/
Cc1ccc(C2NC(=O)c3n[nH]c(C(C)C)c32)cc1 (centres undefined)	/	12.1	/	/	/
Cc1ccc2c(c1)c1cccc3c1n2CCN3CCC(N)=O	6.0	/	49.0*	-5.6	-16.2
O=C(O)c1ccc(-c2ccc(-c3ccccc3)cc2)s1	27.1	/	118.1*	-3.8	2.5
Cc1c(C)c2cc(Cl)c(OC(C)C(=O)NCCN3CCOCC3)cc2oc1=O (centres undefined)	0.0	0.9	19.8	-2.7	-0.7
CCn1ncc2c(=O)c(C(=O)c3ccccc3)c[nH]c21	/	2.6	/	/	/
O=c1ccc2cc(O[C@@H]3O[C@@H](CO)[C@H](O)[C@@H](O)[C@@H]3O)c(O)cc2o1	5.6	-4.7	+	-5.7	i
CC(C)CC(=O)Nc1nc(-c2ccc(S(=O)(=O)N3CCOCC3)cc2)cs1	-1.0	11.9	31.4*	6.3	-2.3
CN1CCN(c2cc(-c3ccccc3)nc3cc(-c4ccc(F)cc4)nn23)CC1	3.4	-12.0	25.8	4.1	-4.5
CN(C)/C=C/C(=O)c1cccc(Cl)c1	42.3*	-4.4	-3.2	-12.4	-1.4
Cc1c(C#N)c(NC(=O)CCl)n(Cc2ccccc2)c1C	-5.1	1.3	3.3	3.8	43.7*
CCOC(=O)[C@@]12CCCC3=C1N(CCC3)C(=O)[C@H]2CC(=O)NCc1ccc(C)o1	/	-0.7	/	/	/
Cc1ccc(-n2nc(-c3ccc(N)cc3)cc2N)cc1	8.7	-11.1	-1.7	2.1	0.6
O=C(Nc1ccc(F)cc1)OCc1cn(Cc2ccc(F)c(F)c2)nn1	/	5.5	/	/	/
COC(=O)[C@]1(C)CN(C(=O)OC(C)(C)C)C2=C1C(=O)C[C@@](C)(C(=O)OC(C)(C)C)C2	/	0.7	/	/	/
SMILES	GDH-TPI inh	PrPC TRFRET	FBA Mtb inh	BJeLR lethal	RecA splice inh
Cc1cc(=O)oc2c3c(cc(OCC(=O)NCCCn4ccnc4)c12)OC(C)(C)CC3	12.5	-0.9	+	6.8	8.1
COc1ccc(CN2C[C@@]3(O)CC[C@@H](O)[C@@H](OC)[C@@H]3[C@@](C)(O)[C@@H]2CC=C(C)C)cc1	/	4.4	/	/	/
CCOC(=O)c1[nH]c2ccc(Br)cc2c1NC(=O)CCN1CCC(C)CC1	4.4	-1.3	-5.1	3.9	-0.7
COc1ccc(S[C@]2(C(=O)N(C)C)CC(=O)N(C(=O)/C=C/c3ccccc3)[C@@H]2c2ccc(OC)cc2)cc1	/	5.3	/	/	/
Cc1ccc(/C=N/Nc2nc3ccccc3s2)o1	55.9*	7.8	-4.4	12.6	-2.2
Cc1c(CCC(=O)O)c(=O)oc2cc(OCc3ccccc3F)ccc12	17.9	2.3	121.0*	-5.2	-3.9
